Laboratory results: the supplement of paper PMC6555819

Each sequence was assayed on PPARg:RXRa DBDmut IVT, anti-RXR (DBD mutation: RXRa K156A/R161A, NR concentration 270 nM, RXRa partner concentration 90 nM) (assay: PBM binding z-score (relative to random genomic background probes); higher = stronger binding; sequences stand for … in GC…GCGATTGACAGCGTAGAATGAAGG).
How it was run: (§1)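 Custom Agilent 4×180K protein-binding microarrays carried double-stranded probes. Their 34-nt variable regions held direct-repeat seeds, single-nucleotide variants, half-site ablations and random human genomic background sequences. Arrays were incubated 1 h with ligand-free nuclear receptor dimers in PBS pH 7.4, 2% milk, 0.02% Triton X-100, 1 mM DTT, 0.2 mg/mL BSA and 0.4 mg/ml salmon testes DNA. Antibodies against each partner (one per run) detected binding, and scanned fluorescence was regression-normalized. Binding z-scores use random background probes as reference.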

Sequence	PBM binding z-score
ATTCGGAGGACAAAGGTCAGAGCTACGCCAGTGA	0.417
GGAACGAGGGCAAGTTGATGGCAGAGTTTGATGG	3.55
AGTCAAAGTTCACTAGGTCACGTAAGATTCAGCT	5.56
TCTTGTAGATCAGGAGGTTAAGAAAGCTGGCCAA	1.51
TAGCCTAGGTCAGATCGGTCCAGTATACGCTATA	0.702
ATCTCTAGGTAACCAAGTTCAGGGAATGCCGAAC	3.23
TCGAGTAGGTTAGGGGCGTTCAGAATGGCGTCGA	1.69
TCATATAGGTAAACAGGGGAAAGTCCGTAAGTTA	4.67
ACTATTAGTTGAGACGAGGGCAACCTATAGGTTG	-0.0527
CCTACTGGGCCATCAGGCCATTGATATCAACGTT	3.85
TCTCGGAGCACACGAAGGTCAGAGCTTTCCAGAG	0.43
ATCTCTAGGTAACCAAGTTCAATGAATGCCGAAC	3.3
TGGATGAGGTTAAAGATCAGGGAACGTGGCGTCG	0.289
CTCGAAAGGTCGGTTGAGGTGCGTATACGGATAA	-0.22
ATCGAAAGGTCGAGCTGAGTATAGAGAAAGGGAA	-0.357
ACAGACATGTGAGTGAAGGTAACTCAGCTGGACG	-0.459
CAAACTAGGTCACGGAAGGTCAAAGTCGAATGAC	8.57
TAGCATAGGTCATTGGGCCAGTATAGTACGCATC	1.83
AGTCAAAGTTCATCTAGGTAACGTATGATATGCT	0.872
AGAATGAGGTTAAGATGAGGGAAACAGAATACAT	2.68

Sequence	PBM binding z-score
CCTCCAAGGTCAATGCTAGGTCAGTGAAAGCATT	3.02
TCGAGTAGGTTAGGGGCAGTCAGAATGGCGTCGA	2
ATCGAAAGGTCGACGAGGTGTGTATACACCGTTT	0.053
CCTACTGGGCCATTCAGAGGTCTTTGATCATATG	4.08
ATCGAAACGTCGAGGTGAGTATAGAGAAAGGGAA	-1
CCCAGCAGGCCAGGGTCACTCAAGCATTTCGCTT	-0.567
CTTCCAAGGTCAATGCTAGGTCAGTGAAAGCATT	3.33
GGTACGAGGGCATTCGAGTTGATAGCATGGCGAT	1.41
TGTCAAAGTTCAAAGGTAACGTACGTATCCACAC	0.385
GGAACGAGAGCAAAGTTGATAGCATCTGTCGACG	0.164
GCTATTAGTTGAAAGGGCAACCAAATGATTCTCG	0.461
ATATGTAGGTTACAACCGGGTCATTCAGGCTATG	7.11
TCTTGTAGATCAACAGGGGGTTAAGAAAGATCGA	2.83
CCTACTGGGCCAAAAAGCTCATTGATGCCGATAA	3.38
AGTCAAAGTTCAGGACGAGTTAACGTAAAGCACG	-0.151
TGAATGAGGTTAAAGATTAGGGAACGTGGCGTCG	2
CAAACTAGGTCCCGAAAGGTCAAAGTCGAATGAC	4.2
CCAAGTTGGTCAGGAGGTCACACACCGGATATGA	2.06
AGTCAAAGTTCAGGACGATGTAACGTAAAGCACG	-0.314
GCAACGAGGGCAAAGTTGATAGCATCTGTCGACG	2.74

The sequences below were run on PPARg:RXRa IVT, anti-PPARg (NR concentration 270 nM, RXRa partner concentration 90 nM) in the same assay as above.
How it was run: as §1

Sequence	PBM binding z-score
ATTCGGAGGACAAAGGTCAGAGCTACGCCAGTGA	3.74
GGAACGAGGGCAAGTTGATGGCAGAGTTTGATGG	2.56
AGTCAAAGTTCACTAGGTCACGTAAGATTCAGCT	6.73
TCTTGTAGATCAGGAGGTTAAGAAAGCTGGCCAA	0.654
TAGCCTAGGTCAGATCGGTCCAGTATACGCTATA	1.74
ATCTCTAGGTAACCAAGTTCAGGGAATGCCGAAC	2.89
TCGAGTAGGTTAGGGGCGTTCAGAATGGCGTCGA	1.26
TCATATAGGTAAACAGGGGAAAGTCCGTAAGTTA	3.46
ACTATTAGTTGAGACGAGGGCAACCTATAGGTTG	0.486
CCTACTGGGCCATCAGGCCATTGATATCAACGTT	3.8
TCTCGGAGCACACGAAGGTCAGAGCTTTCCAGAG	0.198
ATCTCTAGGTAACCAAGTTCAATGAATGCCGAAC	3.19
TGGATGAGGTTAAAGATCAGGGAACGTGGCGTCG	1.92
CTCGAAAGGTCGGTTGAGGTGCGTATACGGATAA	0.354
ATCGAAAGGTCGAGCTGAGTATAGAGAAAGGGAA	1.22
ACAGACATGTGAGTGAAGGTAACTCAGCTGGACG	-0.467
CAAACTAGGTCACGGAAGGTCAAAGTCGAATGAC	8.97
TAGCATAGGTCATTGGGCCAGTATAGTACGCATC	3.4
AGTCAAAGTTCATCTAGGTAACGTATGATATGCT	3.88
AGAATGAGGTTAAGATGAGGGAAACAGAATACAT	2.39

Sequence	PBM binding z-score
CCTCCAAGGTCAATGCTAGGTCAGTGAAAGCATT	3.34
TCGAGTAGGTTAGGGGCAGTCAGAATGGCGTCGA	1.49
ATCGAAAGGTCGACGAGGTGTGTATACACCGTTT	1.53
CCTACTGGGCCATTCAGAGGTCTTTGATCATATG	3.47
ATCGAAACGTCGAGGTGAGTATAGAGAAAGGGAA	0.225
CCCAGCAGGCCAGGGTCACTCAAGCATTTCGCTT	0.512
CTTCCAAGGTCAATGCTAGGTCAGTGAAAGCATT	4.08
GGTACGAGGGCATTCGAGTTGATAGCATGGCGAT	1.41
TGTCAAAGTTCAAAGGTAACGTACGTATCCACAC	4.52
GGAACGAGAGCAAAGTTGATAGCATCTGTCGACG	0.909
GCTATTAGTTGAAAGGGCAACCAAATGATTCTCG	1.15
ATATGTAGGTTACAACCGGGTCATTCAGGCTATG	7.41
TCTTGTAGATCAACAGGGGGTTAAGAAAGATCGA	3.29
CCTACTGGGCCAAAAAGCTCATTGATGCCGATAA	2.11
AGTCAAAGTTCAGGACGAGTTAACGTAAAGCACG	1.53
TGAATGAGGTTAAAGATTAGGGAACGTGGCGTCG	2.99
CAAACTAGGTCCCGAAAGGTCAAAGTCGAATGAC	4.78
CCAAGTTGGTCAGGAGGTCACACACCGGATATGA	3.44
AGTCAAAGTTCAGGACGATGTAACGTAAAGCACG	1.19
GCAACGAGGGCAAAGTTGATAGCATCTGTCGACG	3.19
